Bioassay records (PubChem BioAssay)
TRHR enhancer: TRH receptor (human) allosteric enhancement; TRHR cells, fluo-8 calcium fluorescence, EC20 TRH enhancement; enhancement, % at 2 µM; hit rate 0.66% among 360,000; AID 493056; in the data active = enhancement above about 30%
Target sequence (P34981 whole entry, looked up): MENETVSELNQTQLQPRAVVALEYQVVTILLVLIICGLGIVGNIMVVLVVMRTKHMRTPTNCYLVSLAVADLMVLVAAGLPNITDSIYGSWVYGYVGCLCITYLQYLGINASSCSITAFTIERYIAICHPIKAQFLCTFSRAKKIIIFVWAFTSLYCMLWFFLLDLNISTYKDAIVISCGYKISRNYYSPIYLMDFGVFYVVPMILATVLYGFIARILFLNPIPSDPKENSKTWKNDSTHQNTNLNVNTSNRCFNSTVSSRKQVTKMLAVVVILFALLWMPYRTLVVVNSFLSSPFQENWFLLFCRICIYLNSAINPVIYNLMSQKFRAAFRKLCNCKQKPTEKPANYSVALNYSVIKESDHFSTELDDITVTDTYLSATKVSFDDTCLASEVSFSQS
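Enhancer read-out: after compound pinning and an initial kinetic agonist-mode read, an EC20 of TRH (10 nM final) was injected and fluo-8 calcium signal (Ex 480/Em 530) followed at 1 s/cycle for 100 cycles in TRHR-expressing cells.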
TRHR agonist: TRH receptor (human) agonism; P34981; TRHR cells, calcium flux fluo-8, FDSS agonist mode; activation, % at 2 µM; hit rate 0.18% among 360,000
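TRHR-expressing cells, plated overnight in medium with 10% serum, were loaded with fluo-8 calcium dye at room temperature. After a 10 s baseline, library compound was pin-added and calcium release was recorded kinetically (ex 480/em 530) as agonist response.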
D1 agonist: human D1 receptor agonism | HEK293 T-REx D1 cells, calcium flux, agonist mode | activation, % at 2 µM | hit rate 1% among 360,000
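Inducible HEK293 T-REx D1 cells, force-coupled to calcium signalling, were plated at 4000 cells/well with tetracycline and held overnight at 30 C. After no-wash calcium dye loading, compound-evoked calcium rise over 180 s flagged agonists.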
D1 antag: antagonists of human D1 dopamine receptor; HEK293 TREx D1 cells, calcium flux, dopamine EC80; hits give low values; activity change, negative = inhibition, % at 10 µM; hit rate 3.2% among 360,000; in the data active = activity change below about -30%
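Cells carrying a force-coupled, tetracycline-inducible human D1 receptor report calcium flux. Each well gets a 10 s baseline, compound with 180 s monitoring, then an EC80 dopamine stimulus with a second 180 s kinetic read.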
D1 PAM: enhances dopamine response at the human D1 receptor; AID 504651; hit rate 0.036% among 360,000; P21728; potentiation, % at 10 µM; HEK293 TREx D1 cells, calcium flux, dopamine EC20 potentiation; in the data active = potentiation above about 30%
Large screens that a line does not name were inactive; ! = a repeat was not active. Hits are enriched below; roughly 4.6% of the tested compounds scored in any of these assays. Cut-off read from the data, not from the text of the source, unless noted: active = activation above about 30%; inactive = the rest.

COc1ccc(C(=O)N2CCc3cc4c(cc3C2C)OCCCO4)cc1 (stereo unspecified)	none
c1ccc(-c2cn(-c3ccccc3)c3[n+]2CCS3)cc1	none
Cn1c(=NC(=O)CCS(=O)(=O)c2ccccc2)sc2cc(F)ccc21	none
COc1ccc(C)cc1Nc1c2c(nc3ccccc13)CCC2	D1 antag -55!
Cc1cccc2cc(CN(CCCN(C)C)C(=S)NCCc3ccccc3)c(=O)[nH]c12	D1 agonist 31.0
COc1ccccc1NS(=O)(=O)c1ccc(C)c(NC(=O)c2ccc(S(=O)(=O)N3CCCCCC3)cc2)c1	none
CCC1(c2ccccc2)NC(=O)N(CC(=O)N(CC(=O)Nc2ccccc2C(F)(F)F)Cc2ccco2)C1=O (stereo unspecified)	D1 agonist 44
CCOC(=O)c1c(CSC(=N)N)n(C)c2cc(Br)c(OC(C)=O)cc12	none
Cc1cc(C)n(C(=O)c2ccc(NC(=O)CC(C)C)cc2)n1	D1 antag -94
CCCOc1ccccc1N1C(=O)CC(N(O)c2ccccc2)C1=O (stereo unspecified)	TRHR enhancer 38
COc1ccc(C2CC(c3ccc(OC)cc3OC(C)=O)=NN2C(=O)c2ccccc2)cc1 (stereo unspecified)	none
CN1/C(=C\C=O)C(C)(C)c2ccccc21	none
Cc1ccc(Nc2ccc(C(F)(F)F)cc2[N+](=O)[O-])cc1	none
Cc1c([N+](=O)[O-])cc(C(=O)Nc2ccc(Cc3ccncc3)cc2)cc1[N+](=O)[O-]	none
Cc1ccc(SCc2cc(=O)[nH]c(SCC(=O)Nc3cc(Cl)ccc3Cl)n2)cc1	D1 antag -34
COc1ccccc1NC(=O)c1cccs1	none
O=C(NC(=S)Nc1ccc(Cl)cc1)c1ccccc1	D1 antag -53
COc1cccc2sc(Nc3nnc(-c4ccccc4Cl)o3)nc12	D1 agonist 43
COC(=O)c1sc(N/N=C/c2ccc(C(C)C)cc2)nc1C	D1 antag -37.2 (no result: D1 PAM)
CC(C(=O)NCCSCc1cccc(Cl)c1)N(c1ccccc1)S(C)(=O)=O (stereo unspecified)	D1 antag -32!
Cc1ccc(NC(=O)COc2cccc(-n3cnnn3)c2)cc1[N+](=O)[O-]	D1 antag -45
COc1ccc(CNC(=O)CSc2nnc(NC(=O)C3CC3)s2)cc1	none
COc1ccc(CNC(=O)C2CCN(C(=O)N3CC(C)Oc4ccc(C)cc43)CC2)cc1 (stereo unspecified)	none
Cc1cc(C)nc(NS(=O)(=O)c2ccc(NC(=O)Cc3ccccc3)cc2)n1	TRHR enhancer 36
Cc1ccc(Cn2nnc3c(=O)n(CC(=O)OCc4ccccc4)cnc32)cc1	D1 antag -33.0
Oc1ccc(CN2CCC(Cc3ccccc3)CC2)c2cccnc12	none
CC1=Nc2ccccc2/C1=C/c1sc(=N)n(-c2nccs2)c1O	D1 agonist 58
O=C(c1cc2ccccn2n1)N1CCN(Cc2ccccc2)CC1	none (no result: D1 PAM)
CCSc1nnc(Cc2cc(=O)[nH]c(=O)[nH]2)n1-c1ccc(F)cc1	none
O=C(CN1CCN(c2nc(-c3ccccc3)cs2)CC1)Nc1ccc2c(c1)OCO2	D1 antag -32.4
O=C(NNc1c(Cl)cccc1Cl)c1c(F)cccc1Cl	D1 antag -35
COc1ccc(C(=O)c2sc3nc(C)cc(-c4cccs4)c3c2N)cc1OC	D1 agonist 82
N=C1/C(=C/c2coc3ccccc3c2=O)C(=O)N=C2SC(c3ccco3)=NN12	none
O=C(Cc1cc(=O)[nH][nH]1)N/N=C/c1ccccc1Cl	none
CC(C)OC(=O)CC(=O)c1sc2nc3c(cc2c1N)CN(C)CC3	TRHR enhancer 38
O=[N+]([O-])c1c(NCCO)cc(N2CCN(Cc3ccc4c(c3)OCO4)CC2)c2nonc12	none
O=C(CSC1=NCCN1)Nc1cccc([N+](=O)[O-])c1	none
CCOC(=O)C1(CCc2ccccc2)CCN(Cc2ccc(OC)cc2)CC1	none
